Data reported in PubChem BioAssay (Tox21).
The source made the active and inactive calls. Calls follow the shape of the dose curve; as a rule, active = well fitted curve in the direction sought with a large enough effect in the repeat runs; inconclusive = weak or mixed curves; inactive = flat fitted curve, though single readings scatter.
% is scaled to controls: 0 for no effect and ±100 for the full control effect.

Assay: qHTS assay to test for compound auto fluorescence at 590 nm (red) in HepG2 cell free culture (AID 720684)
Details: cell-free medium autofluorescence, red 540/590 nm; series mostly up to 91.3 µM; fluorescence, % of Rose Bengal: at the top concentration
Excerpt: U.S. Tox21 Program National Center for Advancing Translational Sciences [NCATS] NIH Chemical Genomics Center [NCGC] U.S. Environmental Protection Agency [EPA] National Institutes of Environmental Health Sciences [NIEHS] National Toxicology Program [NTP] U.S. Food and Drug Administration [FDA] Tox21 Assay Overview: Compound auto fluorescence often interferes with screening of the compound library against various biological targets and signaling pathways. Some of these compounds may have fluorophoric properties. Such properties may interfere with the assay outputs resulting in false positives and/or negatives. To decrease such complications and ensure the compound activities are relevant in terms of biological response, the Tox21 10K compound library was screened for auto fluorescence. From the fluorophores used as reporter signals in our screening assays, the auto fluorescence equivalencies of compounds against three fluorophores have been evaluated: Triamterene, Fluorescein and Rose Bengal sodium for blue, green and red fluorescence, respectively. The fluorescence intensities were measured using Excitation/Emission wavelengths at 405/460nm, 485/535nm and 540/590nm for blue, green and red labels, respectively. This assay includes the red fluorescence data.
Tox21 Assay Protocol Summary: 5 uL of culture medium (MEM containing 10% FBS) per well was dispensed into black wall/clear bottom 1536-well plates using a Multidrop Combi Dispenser (ThermoFisher Scientific, Waltham, MA). After 23 nL compound or DMSO vehicle was transferred into assay plate by a pintool work station (Kalypsys, San Diego, CA), fluorescence intensities in the assay plates were measured by an Envision (PerkinElmer, Shelton, CT) plate reader using three labels for measuring blue, green and red fluorescence at […] 460, 535 and 590nm respectively.
For `O=C(O)c1cc(-c2ccc(F)cc2F)ccc1O`, the fluorescence, % of Rose Bengal was -0.0804% [at 18.6 µM] (inactive).
With `OCCN1CCN(CCCN2c3ccccc3Sc3ccc(C(F)(F)F)cc32)CC1` the “fluorescence, % of Rose Bengal” value was 0.228% [at 46 µM] (inactive).
In the case of `C[Si](Cl)(c1ccccc1)c1ccccc1`, the “fluorescence, % of Rose Bengal” value is reported as -0.102% (inactive).
In the case of `CC(C)OC(=O)C(O)(CC(=O)O)CC(=O)O`, the “fluorescence, % of Rose Bengal” value is reported as -0.189% (inactive).
With `Oc1cc(Cl)cc(Cl)c1Cl` the “fluorescence, % of Rose Bengal” value was -0.0508% [at 95.7 µM] (inactive).
In the case of `O=C(/C=C/c1ccc(O)c(O)c1)O[C@@H](C(=O)O)[C@@H](OC(=O)/C=C/c1ccc(O)c(O)c1)C(=O)O`, the “fluorescence, % of Rose Bengal” value is reported as -0.0967% (inactive).
In the case of `C#C[C@]1(O)CC[C@H]2[C@@H]3[C@H](C)CC4=C(CCC(=O)C4)[C@H]3CC[C@@]21C`, the “fluorescence, % of Rose Bengal” value is reported as 0.234% [at 46 µM] (inactive).
For `c1ccsc1`, the “fluorescence, % of Rose Bengal” value was -0.0708% (inactive).
With `Cc1c(C)c2c(c(C)c1OC(=O)c1cccnc1)CC[C@@](C)(CCC[C@H](C)CCC[C@H](C)CCCC(C)C)O2` the “fluorescence, % of Rose Bengal” value was 0.0006% [at 46 µM] (inactive).
With `[Cl][Pt-2]([Cl])([Cl])[Cl]` the “fluorescence, % of Rose Bengal” value was 0.11% (inactive).
For `CCCCN(CCCC)CC(O)c1cc(Cl)cc2c1-c1ccc(Cl)cc1/C2=C/c1ccc(Cl)cc1` (stereo not given), the “fluorescence, % of Rose Bengal” value was -0.104% [at 46 µM] (inactive).
For `CN(C)Cc1ccccc1O`, the “fluorescence, % of Rose Bengal” value was 0.0998% (inactive).
With `CC(C)Cn1cnc2c(N)nc3ccccc3c21` the “fluorescence, % of Rose Bengal” value was -0.0206% [at 46 µM] (inactive).
For `O=S(=O)(O)c1ccc(N=Nc2c(O)ccc3ccccc23)cc1`, the “fluorescence, % of Rose Bengal” value was 0.101% (inactive).
For `CCC(C)[O-].CCC(C)[O-].CCOC(=O)/C=C(/C)[O-].[Al+3]`, the “fluorescence, % of Rose Bengal” value was 0.0182% (inactive).
With `Cc1cc(C(C)(C)C)cc(C)c1CC1=NCCN1` the fluorescence, % of Rose Bengal was -0.207% [at 18.6 µM] (inactive).
In the case of `c1cnccn1`, the “fluorescence, % of Rose Bengal” value is reported as 0.305% [at 95.7 µM] (inactive).
With `[Cu+]` the “fluorescence, % of Rose Bengal” value was 0.066% (inactive).
For `O=C(O)CN(CCN(CC(=O)O)CC(=O)O)CC(=O)O`, the Potency was “inactive”.
In the case of `O=c1[nH]c2ccccc2n1CCCN1CCN(C(c2ccccc2)c2ccccc2)CC1`, the “fluorescence, % of Rose Bengal” value is reported as 0.0008% [at 46 µM] (inactive).
With `COc1cc(C)ccc1O` the “fluorescence, % of Rose Bengal” value was 0.0535% (inactive).
For `CCCCCC(C)OC(=O)COc1ccc(Cl)c2cccnc12` (stereo not given), the “fluorescence, % of Rose Bengal” value was 0.018% (inactive).
In the case of `Cc1ccc(C(C)C)cc2c(C)ccc1-2`, the “fluorescence, % of Rose Bengal” value is reported as -0.0374% [at 46 µM] (inactive).
For `FC(F)(F)c1cccc(Cl)c1`, the “fluorescence, % of Rose Bengal” value was 0.0118% (inactive).
For `CCCCCCCCCCCCCC[N+](C)(C)Cc1ccccc1`, the Potency was “inactive”.
In the case of `CN(C)Cc1cc(C(C)(C)C)c(O)c(C(C)(C)C)c1`, the “fluorescence, % of Rose Bengal” value is reported as 0.104% (inactive).
For `Cc1ccc(C)cc1`, the “fluorescence, % of Rose Bengal” value was -0.181% (inactive).
In the case of `Cc1nc(-c2ccc(Cl)cc2)oc1COC(C)(C)C(=O)O`, the “fluorescence, % of Rose Bengal” value is reported as 0.0424% [at 46 µM] (inactive).
In the case of `O=C(Nc1ccc2c(O)c(N=Nc3ccc(N=Nc4ccc(S(=O)(=O)O)cc4)cc3)c(S(=O)(=O)O)cc2c1)c1ccccc1`, the “fluorescence, % of Rose Bengal” value is reported as -0.247% (inactive).
With `O=c1[nH]c(=O)n([C@H]2C[C@H](O)[C@@H](CO)O2)cc1F` the “fluorescence, % of Rose Bengal” value was 0.489% [at 46 µM] (inactive).
In the case of `CCCCCCCC/C=C\CCCCCCCCN`, the “fluorescence, % of Rose Bengal” value is reported as 0.0225% [at 46 µM] (inactive).
With `OC12N=C(c3ccccc3)SC1Cc1cc(Cl)ccc12` (stereo not given) the “fluorescence, % of Rose Bengal” value was 0.0401% (inactive).
In the case of `COc1ccc(NC(=O)CC(C)=O)cc1`, the “fluorescence, % of Rose Bengal” value is reported as -0.116% (inactive).
In the case of `O=C(O)c1cccc(C(F)(F)F)c1`, the “fluorescence, % of Rose Bengal” value is reported as 0.0816% (inactive).
With `COC(=O)Nc1nc2ccc(C(=O)c3ccccc3)cc2[nH]1` the fluorescence, % of Rose Bengal was 0.103% [at 18.6 µM] (inactive).
For `CC(C)=CCC1=C(O)c2ccccc2C(=O)C1=O`, the “fluorescence, % of Rose Bengal” value was -0.179% (inactive).
With `O=C1CCc2cc(OCCCCc3nnnn3C3CCCCC3)ccc2N1` the “fluorescence, % of Rose Bengal” value was 0.484% [at 46 µM] (inactive).
In the case of `Nc1nc2c(ncn2COCCO)c(=O)[nH]1`, the fluorescence, % of Rose Bengal is reported as -0.264% [at 18.6 µM] (inactive).
For `CCCCCCCC`, the “fluorescence, % of Rose Bengal” value was -0.0362% (inactive).
In the case of `O=C(O)Cc1ccccc1Nc1c(Cl)cccc1Cl`, the Potency is reported as “inactive”.
